Compound activity as filed in PubChem.
The list is not random: actives were taken first. Their share in the collection is about 3.5%.
GPR151 activ – human GPR151 activation. Q8TDV0. PathHunter beta-arrestin GPR151 cells, luminescence. activation, % at 11.2 µM. hit rate 1% among 650,000. AID 1508602; in the data active means activation above about 4.9%
MITF inh – inhibitors of human MITF; inhibition, % at 2.6 µM; AID 1259374; O75030; hit rate 0.91% among 650,000; AlphaScreen MITF homodimerization, bead proximity signal; in the data active means inhibition above about 50%
TEAD-YAP block – TEAD-YAP interaction inhibition | HEK-TIYL cells, TEAD-Gal4/YAP UAS-luciferase luminescence | inhibition, % at 9.12 µM | hit rate 1.4% among 640,000 | AID 1259422; in the data active means inhibition above about 32%
FBW7 activator – human FBW7 E3 ligase activation, primary screen. Q969H0. AlphaScreen FBW7–phospho-cyclin E peptide binding, activator screen. normalized activity (activation), % at 26.1 µM. hit rate 0.13% among 650,000. AID 1259310; in the data active means normalized activity above about 1.9%;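 further: purified mutant Fbw7 with reduced substrate affinity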
Target sequence (Q969H0 whole entry, looked up): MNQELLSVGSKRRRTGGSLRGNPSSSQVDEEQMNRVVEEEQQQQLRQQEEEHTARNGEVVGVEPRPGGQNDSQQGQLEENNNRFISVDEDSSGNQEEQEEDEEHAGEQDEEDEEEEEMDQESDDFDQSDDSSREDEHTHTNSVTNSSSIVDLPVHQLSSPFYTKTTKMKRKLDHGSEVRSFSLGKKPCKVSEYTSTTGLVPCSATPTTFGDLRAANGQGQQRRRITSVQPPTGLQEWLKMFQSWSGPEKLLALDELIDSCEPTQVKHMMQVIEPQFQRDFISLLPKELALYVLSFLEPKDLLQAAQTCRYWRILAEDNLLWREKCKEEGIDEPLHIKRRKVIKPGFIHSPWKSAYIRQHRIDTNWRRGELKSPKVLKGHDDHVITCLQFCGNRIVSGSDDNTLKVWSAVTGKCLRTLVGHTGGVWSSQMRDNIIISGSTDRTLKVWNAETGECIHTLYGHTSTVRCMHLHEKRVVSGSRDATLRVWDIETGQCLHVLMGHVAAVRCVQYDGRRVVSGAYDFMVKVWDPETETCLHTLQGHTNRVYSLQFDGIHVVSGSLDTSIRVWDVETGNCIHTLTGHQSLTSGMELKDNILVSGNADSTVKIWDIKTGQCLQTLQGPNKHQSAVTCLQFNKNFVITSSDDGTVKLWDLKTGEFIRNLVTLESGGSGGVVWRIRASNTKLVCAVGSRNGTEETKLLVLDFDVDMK
GPR151 conf act – human GPR151 activation, confirmation screen | AID 1508609 | shares compounds with GPR151 activ | GPR151 PathHunter beta-arrestin cells, luminescence, 90 min; % of EA-reagent control over plate median | activation, % at 11.2 µM | 6,700 tested, under 10 active;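 active means mean percent activation across replicates above the confirmation screen cutoff of 4.91%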
GPR119 ag – GPR119 activation, counter-screen for GPR151 activators; hit rate 0.3% among 6,700; activation, % at 11.2 µM; GPR119 PathHunter beta-arrestin cells, luminescence, 90 min; 0 = compound-well median, 100 = enzyme-acceptor control; shares compounds with GPR151 activ; AID 1508611;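 active means mean percent activation in the counterscreen above 29.09%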;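 further: counterscreen on off-target GPR119 to flag nonselective hits from the GPR151 activator screen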
Large screens that a line does not name were inactive (follow-up assays come after a bar, where shown).

CCOc1ccc(NC(C)C(=O)N/N=C/c2ccc(F)cc2)cc1 (configuration not stated)	none
Cc1nc2sc(C(c3ccccc3F)N3CCC4(CC3)OCCO4)c(O)n2n1 (configuration not stated)	none
N#Cc1cc(C(=O)c2cc(F)ccc2O)cn(C2CC2)c1=O	GPR151 activ 5.9 | GPR151 conf act inactive | GPR119 ag inactive
O=C(c1ccco1)N1C2CCC1CC(c1ccc(F)cc1)C2 (configuration not stated)	GPR151 activ 8.6 | GPR151 conf act inactive | GPR119 ag inactive
CCOC(=O)c1c(NC(=O)N/N=C/c2cccc(OC)c2OC)sc(C(C)=O)c1C	none
Cc1cc(NC(=O)c2ccc3c(c2)C(=O)N(c2ccc([N+](=O)[O-])cc2)C3=O)no1	GPR151 activ 5.7 | GPR151 conf act inactive | GPR119 ag inactive
CCOC(=O)NS(=O)(=O)c1ccc(Cl)cc1	none
Cc1ccc2c(c1)-c1c(cnn1CC(=O)NCCN(C)C)CO2	GPR151 activ 11 | GPR151 conf act inactive | GPR119 ag inactive
CCN1CCN(C(=O)Cn2c(=O)c3cccn3c3cccnc32)CC1	none
CC(C)n1c2ccccc2c2n[nH]c(=S)nc21	GPR151 activ 6.7 | GPR151 conf act inactive | GPR119 ag inactive
CCc1ccc2[nH]c3nc(N/N=C/c4cccc(O)c4)nnc3c2c1	GPR151 activ 6.7 | GPR151 conf act inactive | GPR119 ag inactive
COCCCNc1ncnc2ccc(Br)cc12	none
NCC(=O)Nc1cc(Cl)ccc1Cl	none
CN(CC(=O)NC1CCCCC1)S(=O)(=O)c1cc2c(cc1Cl)NC(=O)CO2	none
COC(=O)C1=C(C)NC(=O)CC1c1cccc(Oc2ccccc2)c1 (configuration not stated)	GPR151 activ 8.3 | GPR151 conf act inactive | GPR119 ag inactive
Cc1nc2ccc([N+](=O)[O-])cc2s1	none
Cc1ccc(C(=O)NCc2n[nH]c(=S)n2Cc2ccccc2)cc1	none
CSc1ccc(/C=C2/C(=O)ON=C2c2ccccc2)cc1	none
Cc1ncn(-c2ccc(Nc3ncc4cccc(C)c4n3)cc2)n1	none
Oc1ccc(-c2cn3c(n2)SCC3)cc1	none
CC1=C(C(=O)OC2CCCC2)C(c2ccc(I)cc2)C2=C(CCCC2=O)N1 (configuration not stated)	none
COCCN1C=C(C(=O)OC)C(c2cccc(OC)c2OC(C)C)C(C(=O)OC)=C1	GPR151 activ 11 | GPR151 conf act inactive | GPR119 ag inactive
CCCOc1ccc(C2C(C(=O)OCC)=C(C)NC3=C2C(=O)CC(C)(C)C3)cc1OC (configuration not stated)	none
O=C(Cn1nnnc1CN1CCCCCC1)N1CCCCC1c1cccnc1 (configuration not stated)	GPR151 activ 5.7 | GPR151 conf act inactive | GPR119 ag inactive
Cc1ccc(/C=C2\N=C(c3ccc(C(C)(C)C)cc3)OC2=O)o1	none
CCCc1cc(C(=O)Nc2ccc(OC)cc2OC)no1	GPR151 activ 17.1 | GPR151 conf act inactive | GPR119 ag inactive
O=C(Oc1ccccc1)c1cc2ccccc2oc1=O	none
O=C1c2ccccc2C(=O)N1CCCCN(C(=O)c1cccs1)c1ccc(F)cc1F	none
O=S(=O)(CCc1ccccc1)NCC1(c2cccs2)CCCC1	GPR151 activ 5.2 | GPR151 conf act inactive | GPR119 ag inactive
CCOc1ccc(-c2csc(NC(=O)c3ccc(S(=O)(=O)N(CCOC)CCOC)cc3)n2)cc1	none
Cn1c(=O)cc(N2CCN(c3ccc(F)cc3)CC2)[nH]c1=O	none
O=C(O)COc1cccc(/C=N/NC(=O)Cn2nnc(-c3ccccc3Cl)n2)c1	none
CCN(CC)C(=O)c1ccc2c(=O)n(-c3ccc(F)cc3)c(=S)[nH]c2c1	GPR151 activ 5.0 | GPR151 conf act inactive | GPR119 ag inactive
COc1cccc(/C=N/NC(=O)COc2ccc3ccccc3c2)c1	none
CCOc1cc(C=O)ccc1OCc1ccc(C(=O)OC)o1	none
CC(C)N1C(=O)C(O)(CC(=O)c2ccc3ccccc3c2)c2ccccc21 (configuration not stated)	GPR151 activ 6.2 | GPR151 conf act inactive | GPR119 ag inactive
COc1ccc(/C=C2\SC(=S)N(CCC(=O)NCCO)C2=O)cc1	GPR151 activ 5.1 | GPR151 conf act inactive | GPR119 ag inactive
CC1(C)CC(=O)C2=C(C1)Nc1ccccc1NC2c1cccc(F)c1 (configuration not stated)	none
O=C(CCC1=NS(=O)(=O)c2ccccc2N1)Nc1ccccc1	GPR151 activ 6.2 | GPR151 conf act inactive | GPR119 ag inactive
CC(C)(C)Cc1nnc(NC(=O)c2ccccc2[N+](=O)[O-])s1	GPR151 activ 13 | GPR151 conf act inactive | GPR119 ag inactive
Fc1ccc2c(c1)nc(NCc1ccccc1)c1nccn12	none
CCN(C)c1nc2nonc2nc1NC1CCCC1	GPR151 activ 5.2 | GPR151 conf act inactive | GPR119 ag inactive
O=C(Nc1ccc2c(c1)CN(C(=O)C1CCOC1)CC2)c1ccc(C(F)(F)F)cc1 (configuration not stated)	none
CCc1nn(CC(=O)NCCN(C)C2CCCCC2)c(=O)c2cc3sc(C)cc3n12	GPR151 activ 8.6 | GPR151 conf act inactive | GPR119 ag inactive
O=C(CSc1nnc(NC(=O)Cc2cccc3ccccc23)s1)NCc1ccccc1	none
CCN(CC)c1n[nH]c(-c2cccc(Cl)c2)n1	GPR151 activ 5.3 | GPR151 conf act inactive | GPR119 ag inactive
O=C(CN1C(=O)CC(c2ccco2)Sc2ccccc21)Nc1ccc(F)cc1F (configuration not stated)	GPR151 activ 7.5 | GPR151 conf act inactive | GPR119 ag inactive
CCOC(=O)CC(=O)c1cc2ccc(N(CC)CC)cc2oc1=O	GPR151 activ 5.4 | GPR151 conf act inactive | GPR119 ag inactive
O=C(NC(=S)Nc1ccc2oc(-c3ccccc3F)nc2c1)c1cc2ccccc2o1	none
O=C(NCCc1ccc(O)cc1)c1cccc(N2CCC(N3CCOCC3)CC2)n1	GPR151 activ 5.6 | GPR151 conf act inactive | GPR119 ag inactive
O=C(NCCc1nnc2n1CCN(Cc1ccccc1-c1ccco1)CC2)C1CCCO1 (configuration not stated)	GPR151 activ 7.1 | GPR151 conf act inactive | GPR119 ag inactive
CN(C)CCn1c2ccccc2n2cc(-c3ccc(-c4ccccc4)cc3)nc12	none
COc1ccc(C(NC(C)=O)c2cc(Cl)c3cccnc3c2O)cc1 (configuration not stated)	GPR151 activ 5.1, MITF inh 62, TEAD-YAP block 84 | GPR151 conf act inactive | GPR119 ag inactive
O=C(CSc1nc(Nc2ccccc2)nc(Nc2ccccc2)n1)Nc1nccs1	none
CN1c2ncccc2C(=O)NC12CCN(C(=O)CCn1nnc3ccccc31)CC2	none
